Experimental data reported in PubChem BioAssay AID624169 (The Scripps Research Institute Molecular Screening Center, 2012).
Among all 360,000 compounds or so, about 2,400 (0.67%) were called active. The entries come from a sample that favours actives as a whole. Unmarked numbers belong to inactive results.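 Rule for the calls: active = activation above a run cutoff, the mean activation of all tested compounds plus 3 SD (cut at about 14% in these data); inactive = the rest.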

The molecules below were run against 5-hydroxytryptamine receptor 2A (Mus musculus) (UniProt P35363) (assay: activation of mouse 5-HT2A receptor – cell-based, luminescence, primary screen (AID 624169;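 note: 0% = plate median of compound wells and 100% = 30 µM serotonin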)). Conditions: CHO-K1 mHTR2A beta-arrestin complementation, at 7.6 µM, active compounds read high, percent of 30 µM serotonin response.
Chain of 5-hydroxytryptamine receptor 2A (Mus musculus) (P35363 whole entry, looked up): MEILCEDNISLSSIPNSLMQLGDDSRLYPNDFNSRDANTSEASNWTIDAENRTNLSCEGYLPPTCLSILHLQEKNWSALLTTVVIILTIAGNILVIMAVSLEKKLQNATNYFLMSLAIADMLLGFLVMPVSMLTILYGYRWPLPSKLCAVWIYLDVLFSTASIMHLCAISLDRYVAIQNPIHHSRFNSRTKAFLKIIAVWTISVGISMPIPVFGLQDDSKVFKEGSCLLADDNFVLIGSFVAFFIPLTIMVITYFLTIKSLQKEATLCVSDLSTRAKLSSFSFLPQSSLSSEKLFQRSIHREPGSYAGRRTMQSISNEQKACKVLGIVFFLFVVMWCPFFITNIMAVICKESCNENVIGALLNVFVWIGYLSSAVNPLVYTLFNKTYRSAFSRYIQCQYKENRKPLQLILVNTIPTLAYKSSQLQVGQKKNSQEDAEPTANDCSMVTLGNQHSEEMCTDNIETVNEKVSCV
For `Cc1ccc(N2C(=O)C3N=NN(CC(=O)N4N=C(c5cccc6ccccc56)CC4c4ccccc4)C3C2=O)cc1` (stereo unspecified), the activation was 17.6% (active). `COc1ccc(OC)c(C(O)c2ncc(-c3cccc(C(F)(F)F)c3)[nH]2)c1` (stereo unspecified) gave an activation of -2.32%. `Cc1ccccc1-n1nc(SCC(=O)O)sc1=S` showed an activation of -1.31%. For `CC(C)c1cc(C(=O)O)on1`, the activation was 16.1% (active). With `O=C(NNc1cc(Cl)cc(Cl)c1)c1c(F)cccc1Cl` the activation was 1.49%. For `CCCOc1ccc(Cl)cc1Nc1nc(NCCO)nc(N2CCCC2)n1`, the activation was 0.98%. With `CC(C(=O)N1CCc2ccccc21)N(C)CC(=O)Nc1ccc(F)cc1` (stereo unspecified) the activation was -3.41%. In the case of `Cc1ccccc1CSCC(=O)NC(=O)NC(C)(C)C`, the activation is reported as 19.9% (active). Molecule `COc1ccccc1-c1nn(Cc2ccccc2)cc1C(=O)N1CCN(c2ncccn2)CC1` has an activation of 11.3%. Work on `CCCCNC(=O)C[C@@H]1C[C@@]2(C(=O)OCC)CCC=C2N(Cc2ccco2)C1=O` yielded an activation of -3.77%. For `CCN(CCn1cccn1)Cc1nc(-c2ccc(C(=O)OC)cc2)no1`, the activation was 2.48%. `Cc1ccc(C(=O)N/C(=C/c2cccs2)C(=O)N2CCCCC2)cc1` was tested, and the activation was 19.9% (active). In the case of `CCOC(=O)[C@]12CCCC=C1N(Cc1ccc3c(c1)OCO3)C(=O)[C@H](CC(=O)NCc1cccs1)C2`, the activation is reported as 23.4% (active). Work on `COc1cc(Cl)ccc1OCc1cc(C(=O)N(C)CCc2c(C)n[nH]c2C)no1` yielded an activation of -10.7%. `CC(C)NC(=O)CSc1nnc(COc2ccccc2Cl)o1` showed an activation of 0.27%. `CCOCCCNC(=O)Cc1cc(=O)[nH]c(=O)[nH]1` was tested, and the activation was 20.9% (active). For `CC1=C(C(=O)N2CCOCC2)CC(CC(=O)NCC2CCCCC2)C(=O)N1Cc1ccc(F)cc1` (stereo unspecified), the activation was 0.51%. Work on `CCOc1cc(CN2CCCC(CO)(Cc3ccc(F)cc3F)C2)ccc1OC` (stereo unspecified) yielded an activation of -5.38%. In the case of `CCN(CCCNC(=O)CCn1c(=O)[nH]c2ccsc2c1=O)c1ccccc1`, the activation is reported as 2.47%. `O=S1(=O)CC(N2CCN(Cc3ccccc3F)CC2)CN1Cc1cn(Cc2ccccc2)nn1` (stereo unspecified) gave an activation of 0.73%. In the case of `CCCCC(CC)CNC(=O)CCCCn1c(=O)[nH]c2ccsc2c1=O` (stereo unspecified), the activation is reported as 15.6% (active). `CC1CCCCC1NC(=O)CCS(=O)(=O)c1ccc2c(c1)NC(=O)CO2` (stereo unspecified) gave an activation of 1.84%. For `CC(C)NS(=O)(=O)c1ccc(NC(=O)C2CCCCC2)cc1`, the activation was -5.58%. `COc1ccc(NC(=O)C(NC(C)=O)C(=O)NCc2ccccc2Cl)cc1` (stereo unspecified) showed an activation of -1.72%. With `C[C@H](CO)N1C[C@H](C)[C@@H](CN(C)S(=O)(=O)c2ccc(F)cc2)Oc2c(NC(=O)Nc3ccccc3)cccc2C1=O` the activation was 1.16%. `COC(=O)CC(=O)N1CCN(c2ccc(Cl)c(Cl)c2)CC1` was tested, and the activation was 34.5% (active). `Fc1cccc(Cl)c1COc1ccc(-c2nnco2)cc1` was tested, and the activation was 0.11%. For `CCCCn1c(N)c(N(CC(C)C)C(=O)CSc2ccc([N+](=O)[O-])cc2)c(=O)[nH]c1=O`, the activation was 20.3% (active). With `CC(=O)c1ccc(OCC(=O)N(C)C2CCS(=O)(=O)C2)cc1` (stereo unspecified) the activation was 18.4% (active). `Cc1ccc(C)c(S(=O)(=O)N2CCN(c3ncnc4sccc34)CC2)c1` was tested, and the activation was 4.9%. `CC(=O)OC(C(=O)NCCc1ccccc1)c1cccnc1` (stereo unspecified) showed an activation of 3.53%. Molecule `CCOP(=O)(OCC)C(Nc1ccc([N+](=O)[O-])cc1)c1ccc(Cl)cc1` (stereo unspecified) has an activation of -5.36%. With `CC(=O)c1cc(CN2CCC(n3nccc3NC(=O)c3ccccc3Cl)CC2)cs1` the activation was 1.51%. `O=[N+]([O-])c1cccc(S(=O)(=O)N2CCCCCC2)c1` was tested, and the activation was -1.72%. `COC(=O)[C@@]1(Cc2ccc(F)cc2)[C@H]2c3cc(C(=O)N4CCCC4)n(Cc4ccc(OC(F)(F)F)cc4)c3C[C@H]2CN1C(=O)c1ccccc1` was tested, and the activation was 1.1%. `Cc1cccc(C)c1Cn1c(C)c(C(=O)NCc2cccc(Cl)c2)sc1=O` gave an activation of 0.95%. `CCc1nc2c(OCCc3cccc(OC)c3)cccn2c1N(C)C(=O)c1ccc(C)cc1` was tested, and the activation was -1.71%. Molecule `Cc1ccc(S(=O)(=O)C2C(=O)NC3(C)CC2c2ccccc2O3)cc1` (stereo unspecified) has an activation of -3.98%. `O=C1N(Cc2ccc3c(c2)OCO3)c2ccccc2C1(O)c1c[nH]c2ccccc12` (stereo unspecified) gave an activation of 4.88%. Work on `COc1ccc(C(=O)c2c(C)oc3cc([N+](=O)[O-])c(O)c([N+](=O)[O-])c23)cc1` yielded an activation of -5.67%. With `CCN(CC)CCn1cnc2c1c(=O)n(CCOC(=O)c1cc(OC)c(OC)c(OC)c1)c(=O)n2C` the activation was -1.4%. Molecule `CC1(C)CCSC(/C=C/c2ccccc2)=N1` has an activation of -2.29%. Molecule `CS(=O)(=O)c1ccc(Cl)c(NC(=O)COC(=O)c2cccc(S(=O)(=O)N3CCCC3)c2)c1` has an activation of -2.1%. With `Cc1ccc2nc(NC(=O)C3CCN(S(=O)(=O)c4ccc5c(c4)oc(=O)n5C)CC3)sc2c1` the activation was -3.71%. With `NNc1cccc(C=Cc2ccccc2)cc1=O` the activation was 15.7% (active). `CC(C)(C)NC(=O)NC(=O)CN1CCC(Cc2ccccc2)CC1` showed an activation of 0.69%. For `CC1=NCCN1S(=O)(=O)c1cccc([N+](=O)[O-])c1`, the activation was -2.76%. `CCc1ccc(N2CC(C(=O)Nc3ccc(S(=O)(=O)Nc4nccs4)cc3)CC2=O)cc1` (stereo unspecified) gave an activation of -3.72%. `Cn1c2c(c(=O)n(C)c1=O)C1c3ccccc3OCC1C(C)(C)O2` (stereo unspecified) was tested, and the activation was -0.33%. In the case of `Cc1ccc(NC(=O)CCOc2ccccc2)cc1S(=O)(=O)Nc1ccccc1Cl`, the activation is reported as 15.2% (active). For `COc1ccc(-c2nc3cc([N+](=O)[O-])ccc3o2)cc1OC`, the activation was 15.3% (active). In the case of `CCCOc1ccc(Cc2c(O)nc(N)[nH]c2=O)cc1C`, the activation is reported as 2.5%. With `COc1ccc(C(=O)C[n+]2ccc(C)cc2)cc1` the activation was -0.16%. For `COc1ccc(/C(=N\O)c2nccc3cc(OC)c(OC)cc23)cc1OC`, the activation was 24.7% (active). `CCOC(=O)[C@]12CCCC=C1N(Cc1ccc3c(c1)OCO3)C(=O)[C@H](CC(=O)N1CCN(C(=O)c3ccco3)CC1)C2` showed an activation of 1.52%. For `O=C(OCCOc1ccccc1F)c1cc(S(=O)(=O)N2CCOCC2)ccc1F`, the activation was -6.59%. With `COc1cccc(C(=O)n2ccc(-c3cccs3)n2)c1` the activation was 2.87%. Work on `CCOc1ccc(CN(Cc2ccco2)C(c2cccs2)c2nnnn2C(C)(C)C)cc1` (stereo unspecified) yielded an activation of 6.56%. With `Cc1ccc2nc(-c3ccncc3)cc(C(=O)Nc3ccncc3)c2c1` the activation was 14.5% (active). `O=C(O)C1C2C=CC(O2)C1C(=O)NCCc1cccc(Cl)c1` (stereo unspecified) was tested, and the activation was 21.1% (active). `COc1ccc(CN2CC(C(=O)NCCN3CCN(c4ccccc4F)CC3)CC2=O)cc1` (stereo unspecified) gave an activation of -3.29%. `O=C(O)CN(Cc1ccco1)S(=O)(=O)c1ccc(F)cc1` gave an activation of -0.4%. `C=CCn1c(=NC(=O)c2cccs2)sc2cc(NC(C)=O)ccc21` was tested, and the activation was 23.5% (active). Molecule `O=C(Nc1ccc(Cl)cc1)c1csc([C@H]2C[C@H](O)[C@@H](CO)O2)n1` has an activation of 4.98%. With `O=C1C=C(c2cccc(Cl)c2)C[C@@H](c2ccc(F)cc2)C1` the activation was -0.66%. `Cc1ccc(/C=N/NC(=S)NC2CCCCC2)o1` showed an activation of 4.42%. With `CC(C)Cc1oc(C(=O)O)cc1CN` the activation was -1.78%. For `CCCCN(CC)C(=O)c1ccc2c(c1)OCO2`, the activation was 1.68%. `COc1ccccc1CNC(=O)[C@@H]1CCCN1C(=O)[C@@H]1Cc2ccccc2CN1C(=O)OC(C)(C)C` showed an activation of -8.22%. Work on `Cc1ccc(C2(c3ccc(C)cc3)NC(=O)N(Cc3c(C)noc3C)C2=O)cc1` yielded an activation of -0.69%. For `O=C(Cc1cccs1)NCc1cccc(C(F)(F)F)c1`, the activation was -6.31%. Molecule `COc1ccc(-c2cc(C(=O)N3CCN(Cc4ccc5c(c4)OCO5)CC3)on2)cc1OC` has an activation of -7.64%. In the case of `CCc1ccc(OCC(=O)N(Cc2ccccc2)C2CCS(=O)(=O)C2)cc1` (stereo unspecified), the activation is reported as -6.02%. Work on `CN(C)C(=O)c1nc2ccc(Cl)cn2c1CN1CCN(c2ncccn2)CC1` yielded an activation of 1.37%. `CCc1ccccc1NC(=O)CCOc1ccccc1` was tested, and the activation was 1.35%. In the case of `CCOC(=O)c1cccc(NC(=O)C2CCCN(S(=O)(=O)c3cnc[nH]3)C2)c1` (stereo unspecified), the activation is reported as 9.95%. In the case of `COCCN(CCOC)S(=O)(=O)NC[C@H]1O[C@@H](n2cnc3c(N)ncnc32)[C@H](O)[C@@H]1O`, the activation is reported as 4.4%. Molecule `C=C(C)C(=O)Nc1cccc(C2=NOC3(C2)C[C@H](C(N)=O)N(C(=O)C(c2ccccc2)c2ccccc2)C3)c1` (stereo partly specified) has an activation of 5.68%. With `CCCCN(C(=O)COc1ccc(NC(C)=O)cc1)C1CCS(=O)(=O)C1` (stereo unspecified) the activation was -2.25%. `CCOC(=O)c1cc(-c2ccccc2C)n(Cc2cc(C)no2)n1` was tested, and the activation was 22.5% (active). Work on `CCCC1CCC(=NNC(=S)NCCc2ccccc2)CC1` (stereo unspecified) yielded an activation of 0.18%. `COc1ccc(OCCCC(=O)OC(C)C(=O)Nc2ccccc2[N+](=O)[O-])cc1` (stereo unspecified) showed an activation of 9.6%. Work on `O=C(NCc1ccccc1CN1CCCC1)C1CCN(S(=O)(=O)c2ccc(Cl)cc2)CC1` yielded an activation of -12.7%. `CCOC(=O)C1CCN(C(=O)C2CCCN(S(=O)(=O)c3ccc(OC)c(Cl)c3)C2)CC1` (stereo unspecified) showed an activation of -2.55%. For `CCCCn1c(SCC(=O)N2CCCC2=O)nc2cc(S(N)(=O)=O)ccc21`, the activation was 0%. With `CC1(Cc2cccc(C#N)c2)C(=O)Nc2ccc(-c3cccc(C(F)(F)F)c3)cc21` (stereo unspecified) the activation was 16.7% (active). In the case of `Cc1ccc(S(=O)(=O)NN=C2CC(C)(C)CC(=O)C2(C)C)cc1`, the activation is reported as -0.12%. In the case of `Cc1ccccc1NC(=O)C1CCN(C(=O)NC2CCCCC2)CC1`, the activation is reported as -2.36%. For `COC(=O)c1ccc2nc(-c3ccccc3)c(Cc3ccc(OC)cc3C)n2c1`, the activation was -0.62%. With `CCCNC(=O)C1(C)CCN1C(=O)C1(c2ccccc2)CC1` (stereo unspecified) the activation was -0.58%. Molecule `CC(C)CN(C(=O)c1cccc(S(=O)(=O)N2CCCCC2)c1)C1CCS(=O)(=O)C1` (stereo unspecified) has an activation of 3.09%.
